Bioassay records from PubChem.
In the library only some 9% were active in any assay of this set; here they are far more common.
ALDH1A1 inh: inhibitors of human aldehyde dehydrogenase 1A1; 220,000 compounds, 7.3% hits; P00352; Potency, µM (series often up to 75.3 µM), for the others: top-dose activity, negative = inhibition, hits mostly inhibitors; Purified ALDH1A1, NADH fluorescence, propionaldehyde substrate; AID 1030; active = well fitted inhibition curve with a large enough effect, not every such curve was filed as active; inconclusive = small, poorly fitted or top-dose-only effect, or another doubt; inactive = no such curve, though single readings can be large or run the other way;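 note: plate controls were no enzyme wells and a reference inhibitor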
Target sequence (P00352 whole entry, looked up): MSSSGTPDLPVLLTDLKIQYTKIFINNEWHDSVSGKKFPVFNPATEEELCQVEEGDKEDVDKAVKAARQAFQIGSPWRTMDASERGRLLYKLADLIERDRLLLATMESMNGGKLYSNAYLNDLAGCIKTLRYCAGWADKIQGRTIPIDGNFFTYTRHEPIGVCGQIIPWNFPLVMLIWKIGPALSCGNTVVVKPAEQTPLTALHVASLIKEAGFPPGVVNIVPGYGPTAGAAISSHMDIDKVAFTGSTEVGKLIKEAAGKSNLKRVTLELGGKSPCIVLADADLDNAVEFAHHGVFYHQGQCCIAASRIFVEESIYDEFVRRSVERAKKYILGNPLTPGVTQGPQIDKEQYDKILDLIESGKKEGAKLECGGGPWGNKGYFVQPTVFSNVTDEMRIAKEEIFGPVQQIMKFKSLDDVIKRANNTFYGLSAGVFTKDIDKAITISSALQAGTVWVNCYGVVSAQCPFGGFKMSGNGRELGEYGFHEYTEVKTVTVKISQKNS
HPGD block: HPGD (human) dehydrogenase inhibition; 150,000 compounds, 4.3% hits; purified HPGD, NADH fluorescence kinetic, PGE2 substrate; Potency, µM, for the others: at the highest dose activity change, negative = inhibition, actives largely listed as inhibitors; active = well fitted inhibition curve with a large enough effect, not every such curve was filed as active; inconclusive = small, poorly fitted or top-dose-only effect, or another doubt; inactive = no such curve, though single readings can be large or run the other way; note: % is set by controls: 0 for no effect and ±100 for the full control effect
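NADH formation kinetics: reaction with 30 uM PGE2 and 1 mM NAD+ (final), 20 nM enzyme, Tris-HCl pH 8 with Tween 20, after 15 min compound preincubation at room temperature. Fluorescence change, last versus first of five reads.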
Lamin A splicing: modulators of lamin A splicing | AID 1487 | Potency, µM (doses to about 46.1 µM), inactives show at the highest dose ratio change, negative = inhibition, hits mostly inhibitors | HeLa LMNA splicing GFP/RFP minigene ratio, 48 h | 200,000 compounds, 0.01% hits; active = well fitted inhibition curve with a large enough effect in the signal ratio, with a control signal flat, not every such curve was filed as active; inconclusive = small, poorly fitted or top-dose-only effect, or effect the other way, or a change in a side signal; the % refers to the signal ratio; note: % is set by controls: 0 for no effect and ±100 for the full control effect
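S3 HeLa cells stably expressing lamin A-EGFP splicing minigene plus DsRed2, 600 cells/well, 48 h compound exposure at 37C. Laser-scanning cytometry; analysed as GFP (500-530 nm)/RFP (575-640 nm) total intensity ratio; 0.5% DMSO vehicle.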
Luc counter: counter-screen: inhibitors of Kinase-Glo firefly luciferase; Potency, µM (doses to about 38.3 µM), for inactives: top-dose activity change, negative = inhibition, actives largely listed as inhibitors; Kinase-Glo luciferase, ATP luminescence, 8 min; Q27757; 200,000 compounds, 0.28% hits; note: % is set by controls: 0 for no effect and ±100 for the full control effect; nearly all actives have a fitted effect of over 60% in size
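Kinase-Glo luciferase light output from ATP and luciferin was measured with 10 uM ATP, within the enzyme's linear range. Buffer: 50 mM imidazole pH 7.2, 50 mM KCl, 7 mM MgCl2, 0.01% Tween 20, 0.05% BSA; luminescence read after 8 min at ambient temperature.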
HTT aggregate: mutant huntingtin aggregation inhibition; PC12 HttQ103-GFP aggregates, Acumen cytometry, 40 h; Potency, µM (doses to about 46.1 µM), for inactives: at the top dose activity change, negative = inhibition, actives largely listed as inhibitors; 220,000 compounds, 1.1% hits; note: % is set by controls: 0 for no effect and ±100 for the full control effect; nearly all actives have a fitted effect of over 60% in size
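Compounds (qHTS titration) were added to PC12 cells expressing an ecdysone-driven HTT exon 1 Q103–GFP fusion after induction with 100 nM tebufenozide. Aggregate formation was measured as GFP objects in cell lysates.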
HTT cytoprotect: Huntington cell model cytoprotection by ATP luminescence; PC12 HTT-Q103 induced, cytoprotection, ATP luminescence, 40 h; Potency, µM (titrated, usually from 56.4 µM), for inactives: cytoprotection (ATP increase), actives largely listed as activators; 230,000 compounds, 0.14% hits; note: % of control where 0% means no effect; nearly all actives have a fitted effect of over 45% in size
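Compounds were screened for protection of PC12 cells against cell death after tebufenozide induction (100 nM final) of mutant Huntingtin exon 1 (Q103) fused to GFP.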
* = called active by the depositor; ? = inconclusive; . = no result given; [ ] = remark or other dose. Unless noted, calls come from the whole dose curve; as a rule, active = well fitted curve in the direction sought with a large enough effect; inconclusive = small, poorly fitted or top-dose-only effect, or another doubt; inactive = no such curve, though single readings can be large; an effect the other way counts as inactive or inconclusive. Potency is the fitted concentration of half-maximal effect.

SMILES	ALDH1A1 inh	HPGD block	Lamin A splicing	Luc counter	HTT aggregate	HTT cytoprotect
CCOc1ccc(S(=O)(=O)NC2CCCCCC2)cc1	?	.	?	-1%	9%[9.22 µM]	38%[10 µM]
CSc1nc(Cc2ccc(Cl)cc2)nc2ccccc12	6%	-9%	13%	-3%	1%	3%
CCCN(CCC)S(=O)(=O)c1ccc(C(=O)Nc2nnc(-c3cccc(OC)c3)o2)cc1	2%	-7%	?	0%	10µM*	.
O=C(Cc1ccc([N+](=O)[O-])cc1)c1c(O)cc(O)cc1O	.	.	.	.	-3%[9.22 µM]	12%[10 µM]
Cc1ccc2nc(NC(=O)CN3C(=O)C4CC=CCC4C3=O)sc2c1 (stereo not given)	0%	.	-1%[46 µM]	-1%	16%	24%[10 µM]
CSc1ccc(C(=S)N2CCN(CCO)CC2)cc1	22µM*	25µM*	-4%	1%	-17%	-4%[10 µM]
COc1ccc(-c2noc(-c3ccc(Cl)cc3[N+](=O)[O-])n2)cc1OC	-8%	18µM*	-22%	-2%	5%	-9%[10 µM]
O=C(CSc1nc2scc(-c3ccccc3)c2c(=O)[nH]1)N1CCCCC1	1.8µM*	.	.	-1%	-4%	.
Oc1ccc(C2C(c3ccccc3)=NN=C(c3ccccc3F)N2O)c(O)c1 (stereo not given)	8.9µM*	-3%	?	3%	-15%	.
Cc1ccc2c(Cl)cc(Cl)c(OCC(=O)Nc3cccc(S(=O)(=O)N(C)C)c3)c2n1	12%	-5%	-6%	1%	-3%	3%[10 µM]
O=C1Nc2ccccc2C12OC1CCCCC1O2 (stereo not given)	?	-7%	16%	2%	7%	19%
COc1ccccc1NC(=S)NCCc1ccc(S(N)(=O)=O)cc1	?	.	.	3%	5%[9.22 µM]	16%[10 µM]
CC(=O)Oc1ccc(Oc2ccc(-c3noc(C)n3)cc2)cc1	0%	-28%	?	0%	-31%	-47%
Cc1ccc([N+](=O)[O-])cc1NC(=O)Cc1cccs1	2%	.	.	.	15%	-23%
Cc1ccc(/C=N/NC(=O)CSc2nnc(-c3ccccc3)n2-c2ccc(Cl)cc2)o1	?	-1%	19%	3%	16%	10%[10 µM]
S=C1NC2=C(CCC/C2=C\c2ccc(Cl)cc2)C(c2ccc(Cl)cc2)N1 (stereo not given)	13µM*	.	.	.	12%[9.22 µM]	26%[10 µM]
O=C(Nc1ccc2c(c1)OCCO2)c1ccc(Br)c(S(=O)(=O)N2CCOCC2)c1	?	.	?	.	-17%	-3%[10 µM]
CC(C)Cc1cc(C(=O)Nc2sc3c(c2C#N)CCCC3)no1	18µM*	28µM*	?	-2%	16%	0%
Cc1ccc(N=CC2=C(O)CC(C)(C)CC2=O)nc1	?	-14%	3%	-2%	6%	0%
CCOc1ccc(-n2c(SCC(=O)Nc3ccc(OC)cc3)nc3c(c2=O)SCC3)cc1	-13%	-12%	5%	-4%	-1%	5%
Cc1nc([N+](=O)[O-])c(Sc2nc3ccc([N+](=O)[O-])cc3[nH]2)n1Cc1ccccc1	7.5µM*	?	?	9%	2%	?
O=C(N1CCN(c2ccccc2)CC1)C12CC3CC(CC(C3)C1)C2	?	-9%	?	-1%	-5%	-7%[10 µM]
CCOc1ccc(C(=O)Nc2nc(C)c(C(=O)OC)s2)cc1	3%	.	.	.	-12%[9.22 µM]	-34%[10 µM]
CC1(C)CC(=O)C=C(Nc2ccccc2F)C1	?	22µM*	-5%	-5%	9%	-5%
CC(=O)n1cc(C(C[N+](=O)[O-])SCCN)c2ccccc21 (stereo not given)	4%	25µM*	77%	-4%	?	-44%
SMILES	ALDH1A1 inh	HPGD block	Lamin A splicing	Luc counter	HTT aggregate	HTT cytoprotect
CCN(CC)S(=O)(=O)c1ccc2c(c1)c(=O)c(C(=O)NCc1cccs1)cn2C	11µM*	-12%	6%	-1%	-11%	.
Cc1cc(/C=N\NC(=O)c2cccs2)c(C)n1-c1ccc2ncccc2c1	20µM*	?	?	-11%	-22%	-14%
O=[N+]([O-])c1ccccc1/C=C/C=N/n1c(-c2ccc(Cl)cc2)n[nH]c1=S	?	3.2µM*	8%	-3%	33%	-4%
CCOc1ccc(C(c2c(O)nc(SC)n(C)c2=O)c2c(O)nc(SC)n(C)c2=O)cc1	?	-7%	6%	0%	9%	-2%
Cc1ccc(N(C)C(=O)N2CCN(S(=O)(=O)c3ccc(C)cc3)CC2)cc1	-7%	-11%	-6%	1%	13%	-8%
CCc1nnc(NC(=O)c2ccc3ccccc3n2)s1	18µM*	.	.	?	-11%	-79%
C/C(Cn1nnc([N+](=O)[O-])n1)=N\NC(=O)c1ccc(Cl)c(Cl)c1	28µM*	-8%	?	9%	?	-3%
C[C@@H]1C(c2ccc(F)cc2)=NN(c2ccccc2)[C@H]1C(=O)N1CCOC1=O	-15%	?	.	3%[39.9 µM]	.	2%
O=C(O)c1cccc(-n2cccc2/C=C2\NC(=O)N(Cc3ccc(F)cc3)C2=O)c1	-12%	.	-15%[46 µM]	-1%	21%	?
S=C1NC2=C(CCCC2=C2SCCCS2)C(c2ccccc2)N1 (stereo not given)	1µM*	.	.	-4%	8%	-8%
CC(C)CC(=O)Nc1nc(=S)ss1	3.5µM*	14µM*	-6%	-1%	12%	-1%
COc1ccc(CCC(C)Nc2ccc(F)c(F)c2)cc1 (stereo not given)	?	-9%	-9%	3%	11µM*	3%[10 µM]
CCCn1c2c(c(O)c(C(=O)NCc3ccccc3)c1=O)CCCC2	?	-15%	6%	2%	-3%	-12%
COc1ccc(S(=O)(=O)Cc2ccc(C(=O)N3CCN(c4ncccn4)CC3)o2)cc1	.	.	.	.	.	-2%
COc1ccccc1Cn1nnc2c(=O)[nH]c(C3CCN(C(=O)c4ccc(C)cc4)CC3)nc21	1%	?	25%	-1%	7%	1%
Cc1ccc(NC(=O)c2cc(S(=O)(=O)NCCC3=CCCCC3)ccc2F)cc1	22µM*	-21%	?	3%	15%	?
O=C(COC(=O)c1cnc(Cl)c(Cl)c1)NCc1cccs1	20µM*	.	17%[46 µM]	0%	15%	-14%
Cc1cc(C)n(CCc2nc(-c3cccs3)cs2)n1	?	-8%	-10%	2%	5%	4%[10 µM]
Cc1[nH][nH]c(=O)c1C(c1ccc(-c2ccc(C(=O)O)cc2)o1)c1c(C)[nH][nH]c1=O	?	.	22%[46 µM]	?	18%	-42%
CC(C)CNC(=O)c1c(N)n(/N=C/c2ccccn2)c2nc3ccccc3nc12	13%	-13%	-1%	-4%	-8%	8%
O=C(CN1C(=O)C2C3C=CC(C3)C2C1=O)OCC(=O)c1ccccc1 (stereo not given)	0%	25µM*	2%	-7%	11%	1%[10 µM]
